PubChem BioAssay (Tox21)
Where “and” joins values, the source holds several entries; their conditions need not be identical. Equal entries are not always repeated. A number with no mark means an inactive call. Results filed as inconclusive are left out. A call without a number means that no potency is given here. Calls of active or inactive are those of the source. Unless noted, the call rests on the fitted dose curve.

Key:
[1] = Nuclear factor erythroid 2-related factor 2/antioxidant responsive element (Nrf2/ARE) small molecule agonists: luciferase reporter gene qHTS assay in human keratinocytes (AID 1919969); further: nearly all actives have a fitted effect of over 35% in size; further: potency means the concentration at half of the fitted maximal effect
[2] = biological target: Gonadotropin-releasing hormone receptor (Homo sapiens) (UniProt P30968); test: Human gonadotropin-releasing hormone receptor (GnRHR) small molecule agonists, calcium flux assay in GnRHR-HEK293 cells (AID 1920063); further: nearly all actives have a fitted effect of over 35% in size
In short: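 Agonist mode: compounds at 15 concentrations, in triplicate, went onto calcium dye-loaded GnRHR-HEK293 cells. Intracellular calcium was then followed as 480/540 nm fluorescence at 1 s intervals over 3 min.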

[3] = biological target: KiSS-1 receptor (Homo sapiens) (UniProt Q969F8); test: Human kisspeptin (KISS1R) small molecule agonists, calcium flux assay in KISS1R-HEK293 cells (AID 1920064; active means well fitted activation curve with a large enough effect in the repeat runs)
In short: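 Agonist mode: intracellular calcium rise tracked at 1 s intervals over 3 min (480/540 nm) immediately after compound addition to dye-loaded KISS1R-HEK293 stable cells. Each compound tested at 15 concentrations in triplicate.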

[4] = G protein-coupled receptor (GPCR) small molecule agonists, calcium flux assay: HEK293 wild type cell line counter screen (AID 1920065)
In short: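 Calcium flux counter screen: compound added in agonist mode at 15 concentrations in triplicate to dye-loaded parental HEK293 cells. Fluorescence (480/540) read kinetically for 3 min; ATP served as positive control.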

[5] = p53 small molecule agonists, cell-based qHTS assay with human liver microsomes (AID 1963577)
In short: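 Fluorescence of the beta-lactamase reporter in p53RE-bla cells, detected with LiveBLAzer substrate (2 h, room temperature, dark), served as the read-out after 16 h compound exposure at 37 C with human liver microsomes and NADPH, each 0.5 mg/mL final.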

[6] = p53 small molecule agonists, cell-based qHTS assay with rat liver microsomes (AID 1963578)
In short: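 Cells carrying a p53 response element–beta-lactamase reporter were plated and rested 5 h, then dosed with compound in DMSO plus rat liver microsomes and NADPH, each at 0.5 mg/mL final. After 16 h at 37 C, LiveBLAzer substrate was added for 2 h.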

[7] = p53 small molecule agonists, cell-based qHTS assay with human liver microsomes: qHTS cell viability counter screen (AID 1963579); further: nearly all actives have a fitted effect of over 45% in size
In short: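 Cytotoxicity counter screen: p53RE-bla, 4,000 cells/well; 5 h settle, 37 C/5% CO2; cpd + HLM 0.5 mg/mL + NADPH 0.5 mg/mL (final); 16 h, 37 C; CellTiter-Glo, 30 min RT, luminescence.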

[8] = p53 small molecule agonists, cell-based qHTS assay with rat liver microsomes: qHTS cell viability counter screen (AID 1963580); further: nearly all actives have a fitted effect of over 45% in size
In short: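 After the beta-lactamase ratio was read, CellTiter-Glo was added to the same wells and luminescence measured at 30 min; cells had been treated 16 h at 37 C with compounds, rat liver microsomes and NADPH (0.5 mg/mL final each).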

[9] = p53 small molecule agonists, cell-based qHTS assay: qHTS cell viability counter screen (AID 1963581); further: nearly all actives have a fitted effect of over 45% in size
In short: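 Counter screen read by CellTiter-Glo luminescence (ATP content, 30 min at room temperature), run in the same wells as the beta-lactamase reporter read. HCT-116 p53RE-bla cells saw compounds for 16 h at 37 C.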

[10] = p53 small molecule agonists, cell-based qHTS assay (AID 1963582; active means well fitted activation curve with a large enough effect in the signal ratio in the repeat runs, not every such curve was filed as active; the % refers to the signal ratio)
In short: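 Read-out is beta-lactamase FRET fluorescence after 2 h at room temperature with LiveBLAzer B/G substrate. p53 response element-bla cells were treated 16 h at 37 C with compounds in DMSO, added 5 h after seeding.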

[11] = biological target: 5-hydroxytryptamine receptor 2A (Homo sapiens) (UniProt P28223); test: 5-hydroxytryptamine receptor 2A (HTR2A) small molecule antagonists, cell-based qHTS assay (AID 1963586); further: nearly all actives have a fitted effect of over 45% in size
In short: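 CHO cells stably expressing human HTR2A were plated for 18 h at 37 C, then loaded with calcium dye for 1 h. Compounds were preincubated 5 min at room temperature before DOI (4 nM solution) was added. Kinetic fluorescence was read for 3 min.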

[12] = biological target: 5-hydroxytryptamine receptor 2A (Homo sapiens) (UniProt P28223); test: 5-hydroxytryptamine receptor 2A (HTR2A) small molecule agonists, cell-based qHTS assay (AID 1963587); further: nearly all actives have a fitted effect of over 30% in size
In short: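 CHO cells stably expressing human HTR2A, plated 18 h, loaded with calcium dye 1 h at 37 C. Agonist mode: compounds added and intracellular calcium fluorescence recorded kinetically for 2 min at 1 sec intervals.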

[13] = biological target: Muscarinic acetylcholine receptor M1 (Homo sapiens) (UniProt P11229); test: Cholinergic receptor muscarinic 1 (CHRM1) small molecule antagonists, cell-based qHTS assay (AID 1963588); further: nearly all actives have a fitted effect of over 40% in size; further: potency means the concentration at half of the fitted maximal effect
In short: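 Compounds were tested at 15 concentrations in three independent runs. Dye-loaded CHRM1-CHO cells were exposed 5 min at room temperature before stimulation by acetylcholine added at 50nM. Intracellular calcium was read kinetically on FDSS for 3 min.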

[14] = biological target: Muscarinic acetylcholine receptor M1 (Homo sapiens) (UniProt P11229); test: Cholinergic receptor muscarinic 1 (CHRM1) small molecule agonists, cell-based qHTS assay (AID 1963589); further: nearly all actives have a fitted effect of over 35% in size
In short: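 Agonist-mode calcium-flux screen: compounds at 15 concentrations, three independent runs, were pin-transferred onto dye-loaded human CHRM1-CHO cells. Fluorescence was then recorded kinetically every second over minutes.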

[15] = cAMP Responsive Elements (CRE) small molecule agonists, cell-based qHTS assay (AID 1963590)
In short: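 Agonist mode: compound added to CRE-bla HEK 293T cells (2,000/well, 18 h after plating) for 3 h at 37 C/5% CO2. Reporter activity detected via FRET beta-lactamase substrate, 2 h room-temperature loading.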

[16] = cAMP Responsive Elements (CRE) small molecule antagonists, cell-based qHTS assay (AID 1963591; active means well fitted inhibition curve with a large enough effect in the signal ratio in the repeat runs, not every such curve was filed as active; the % refers to the signal ratio)
In short: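 Antagonist mode: compounds are added alongside the adenylyl cyclase activator NKH477 (0.25 uM final) to CRE-bla HEK293T cells for 3 h. LiveBLAzer FRET substrate, 2 h at room temperature, reports bla expression.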

[17] = biological target: Beta-2 adrenergic receptor (Homo sapiens) (UniProt P07550); test: Adrenergic beta2 receptor (ADRB2) small molecule antagonists, cell-based qHTS assay (AID 1963592); further: series mostly up to about 92 µM; nearly all actives have a fitted effect of over 50% in size
In short: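 Assay format: CHO-ADRB2 cells, 18-20hr seeding at 37C/5% CO2, then compound plus 1nM isoproterenol agonist mix for 0.5hr RT. Homogeneous time-resolved fluorescence cAMP detection after 1hr, expressed as 665/615 nm ratio.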

[18] = biological target: Beta-2 adrenergic receptor (Homo sapiens) (UniProt P07550); test: Adrenergic beta2 receptor (ADRB2) small molecule agonists, cell-based qHTS assay (AID 1963593);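 further: CHO cells stably overexpressing human ADRB2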
In short: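 CHO cells stably over-expressing ADRB2 were plated overnight at 37C, then dosed with compounds plus a stimulation mix containing 100uM IBMX and 25uM Ro-20-1724 for 0.5hr at room temperature. cAMP was measured by HTRF competition, 1hr.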

[19] = biological target: D(2) dopamine receptor (Homo sapiens) (UniProt P14416); test: Dopamine D2 receptor (DRD2) small molecule agonists, cell-based qHTS assay (AID 1963594); further: nearly all actives have a fitted effect of over 35% in size
In short: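 HEK293 cells stably expressing human DRD2, pre-treated with PDE inhibitor Ro20-1724 (0.1 mM final) and compound 10 min at room temperature, then stimulated with NKH477 (200nM […]) for 30 min. cAMP read by HTRF (665/620 nm).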

[20] = biological target: D(2) dopamine receptor (Homo sapiens) (UniProt P14416); test: Dopamine D2 receptor (DRD2) small molecule antagonists, cell-based qHTS assay (AID 1963595; active means well fitted inhibition curve with a large enough effect in the signal ratio in the repeat runs, with a control signal flat; the % refers to the signal ratio)
In short: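 HTRF cAMP read-out at 665 and 620 nm emission (340 nm excitation). Antagonist mode: compounds were tested against 12 nM quinpirole in DRD2-HEK293 cells, with 200 nM NKH477 raising cAMP and 0.1 mM Ro20-1724 blocking its breakdown.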

Sequence of Gonadotropin-releasing hormone receptor (Homo sapiens) (P30968 whole entry, looked up): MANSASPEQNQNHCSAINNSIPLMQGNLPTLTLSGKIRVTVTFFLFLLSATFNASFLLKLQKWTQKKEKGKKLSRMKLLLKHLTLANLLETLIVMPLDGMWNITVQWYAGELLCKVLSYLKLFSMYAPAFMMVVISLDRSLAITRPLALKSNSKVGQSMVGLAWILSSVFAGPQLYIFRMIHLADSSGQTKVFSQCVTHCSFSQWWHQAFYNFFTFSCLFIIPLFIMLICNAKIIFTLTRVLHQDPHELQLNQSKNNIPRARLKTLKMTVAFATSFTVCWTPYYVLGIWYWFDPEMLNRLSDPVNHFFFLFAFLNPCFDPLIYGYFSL
Sequence of D(2) dopamine receptor (Homo sapiens) (P14416 whole entry, looked up): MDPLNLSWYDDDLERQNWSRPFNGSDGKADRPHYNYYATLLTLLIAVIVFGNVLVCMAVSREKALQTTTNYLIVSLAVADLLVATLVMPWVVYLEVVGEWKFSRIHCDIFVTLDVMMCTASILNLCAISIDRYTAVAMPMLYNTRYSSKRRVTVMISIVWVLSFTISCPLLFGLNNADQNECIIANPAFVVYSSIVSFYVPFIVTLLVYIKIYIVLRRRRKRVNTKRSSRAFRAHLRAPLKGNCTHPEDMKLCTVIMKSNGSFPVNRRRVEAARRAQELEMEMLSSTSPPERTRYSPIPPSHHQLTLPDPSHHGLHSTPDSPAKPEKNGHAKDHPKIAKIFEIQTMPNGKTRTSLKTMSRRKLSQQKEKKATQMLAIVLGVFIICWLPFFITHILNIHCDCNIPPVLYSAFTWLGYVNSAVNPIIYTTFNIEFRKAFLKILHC
Sequence of Beta-2 adrenergic receptor (Homo sapiens) (P07550 whole entry, looked up): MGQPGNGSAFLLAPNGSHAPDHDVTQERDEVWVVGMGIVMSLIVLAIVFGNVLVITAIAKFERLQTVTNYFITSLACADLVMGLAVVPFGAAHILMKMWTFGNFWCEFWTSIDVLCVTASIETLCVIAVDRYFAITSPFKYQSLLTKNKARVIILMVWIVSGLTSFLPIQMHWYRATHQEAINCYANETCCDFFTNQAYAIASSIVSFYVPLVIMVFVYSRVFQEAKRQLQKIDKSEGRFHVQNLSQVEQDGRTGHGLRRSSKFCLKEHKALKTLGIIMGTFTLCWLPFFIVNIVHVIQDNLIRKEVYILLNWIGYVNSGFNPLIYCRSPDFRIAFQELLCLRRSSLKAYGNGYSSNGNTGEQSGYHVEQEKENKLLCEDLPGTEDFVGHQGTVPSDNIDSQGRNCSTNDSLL
Sequence of KiSS-1 receptor (Homo sapiens) (Q969F8 whole entry, looked up): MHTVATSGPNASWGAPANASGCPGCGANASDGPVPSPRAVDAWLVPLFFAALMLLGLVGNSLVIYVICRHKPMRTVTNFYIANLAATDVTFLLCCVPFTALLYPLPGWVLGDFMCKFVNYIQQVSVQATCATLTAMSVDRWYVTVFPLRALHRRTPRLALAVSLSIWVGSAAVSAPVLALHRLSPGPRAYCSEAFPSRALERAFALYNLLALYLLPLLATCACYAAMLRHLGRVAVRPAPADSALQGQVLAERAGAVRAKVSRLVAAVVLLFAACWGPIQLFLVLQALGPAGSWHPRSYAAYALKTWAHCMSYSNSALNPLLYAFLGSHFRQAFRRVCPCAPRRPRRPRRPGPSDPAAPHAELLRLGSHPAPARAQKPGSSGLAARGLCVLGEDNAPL
Sequence of 5-hydroxytryptamine receptor 2A (Homo sapiens) (P28223 whole entry, looked up): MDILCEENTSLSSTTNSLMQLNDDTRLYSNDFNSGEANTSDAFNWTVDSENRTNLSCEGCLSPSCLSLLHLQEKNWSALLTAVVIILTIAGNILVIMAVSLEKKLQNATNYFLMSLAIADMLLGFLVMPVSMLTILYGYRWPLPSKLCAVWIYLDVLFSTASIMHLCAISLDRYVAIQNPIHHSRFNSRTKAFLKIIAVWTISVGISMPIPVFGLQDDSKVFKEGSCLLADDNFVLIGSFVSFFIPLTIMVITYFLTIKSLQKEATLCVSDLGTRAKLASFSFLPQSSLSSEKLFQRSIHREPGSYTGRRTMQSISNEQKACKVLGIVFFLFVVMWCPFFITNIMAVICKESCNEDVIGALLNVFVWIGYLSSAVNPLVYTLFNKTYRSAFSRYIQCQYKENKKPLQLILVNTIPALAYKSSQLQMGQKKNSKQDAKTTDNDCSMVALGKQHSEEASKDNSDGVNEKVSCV
Sequence of Muscarinic acetylcholine receptor M1 (Homo sapiens) (P11229 whole entry, looked up): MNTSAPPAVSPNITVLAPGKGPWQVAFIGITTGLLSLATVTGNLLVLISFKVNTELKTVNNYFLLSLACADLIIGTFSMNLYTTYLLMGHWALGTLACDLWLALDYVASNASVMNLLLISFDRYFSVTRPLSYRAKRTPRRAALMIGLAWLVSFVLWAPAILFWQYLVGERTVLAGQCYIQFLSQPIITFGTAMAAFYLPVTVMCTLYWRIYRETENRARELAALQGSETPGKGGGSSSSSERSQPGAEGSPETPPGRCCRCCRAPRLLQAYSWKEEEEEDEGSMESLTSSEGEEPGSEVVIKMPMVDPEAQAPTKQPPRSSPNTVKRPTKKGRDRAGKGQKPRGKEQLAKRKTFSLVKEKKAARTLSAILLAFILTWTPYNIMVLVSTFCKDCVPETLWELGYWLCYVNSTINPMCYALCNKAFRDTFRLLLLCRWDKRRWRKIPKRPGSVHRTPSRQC

Row | SMILES | Potency [1] | Potency [2] | Potency [3] | Potency [4] | Potency [5] | Potency [6] | Potency [7] | Potency [8] | Potency [9] | Potency [10] | Potency [11] | Potency [12] | Potency [13] | Potency [14] | Potency [15] | Potency [16] | Potency [17] | Potency [18] | Potency [19] | Potency [20]
1 | CC(O)C(C)O (stereo unspecified) | inactive | inactive | inactive | inactive | inactive | inactive | inactive | inactive | inactive | inactive | inactive | inactive | inactive | inactive | inactive | inactive | inactive | inactive | inactive | inactive
2 | Nc1ccc(N=Nc2ccccc2)c(N)n1 | 1.73 µM (active) and 2.73 µM (active) and 2.37 µM (active) | inactive | inactive | inactive | inactive | inactive | inactive | inactive | inactive | inactive | inactive | inactive | inactive | inactive | inactive |  |  | inactive | inactive | inactive
3 | Cc1ccccc1C | inactive | inactive | inactive | inactive | inactive | inactive | inactive | inactive | inactive | inactive | inactive | inactive | 1.5 nM (active) | inactive | inactive | inactive | inactive | inactive |  | inactive
4 | ClC/C=C\CCl | inactive | inactive | inactive | inactive | inactive | inactive | inactive | inactive | inactive | inactive | inactive | inactive | inactive | inactive | inactive | inactive | inactive | inactive | inactive | inactive
5 | CNC(=O)NC | inactive | inactive | inactive | inactive | inactive | inactive | inactive | inactive | inactive | inactive | inactive | inactive | inactive | inactive | inactive | inactive | inactive |  | inactive | inactive
6 | CCCCCCCCOC(=O)CCCCCCCCC(=O)OCCCCCCCC | inactive | inactive | inactive | inactive | inactive | inactive | inactive | inactive | inactive | inactive | inactive | inactive | inactive | inactive | inactive | inactive | inactive | inactive | inactive | inactive
7 | CC(C#N)(CCC(=O)O)N=NC(C)(C#N)CCC(=O)O (stereo unspecified) | inactive | inactive | inactive | inactive | inactive | inactive | inactive | inactive | inactive | inactive | inactive | inactive | inactive | inactive | inactive | inactive | inactive | inactive | inactive | inactive
